# Results taken from PubChem BioAssay (NCATS).
# Results filed as inconclusive are left out. Entries that show only a call come without a potency. Activity calls are given as the source filed them. The call rests on the fitted dose curve; in most records, active means well fitted curve in the direction sought with a large enough effect; inconclusive means small, poorly fitted or top-dose-only effect, or another doubt; inactive means no such curve, though single readings can be large; an effect the other way counts as inactive or inconclusive.
# What was measured:
# [1] = qHTS of pediatric cancer cell lines to identify multiple opportunities for drug repurposing: Primary screen for MG 63 (6-TG R) cells (AID 1347105); further: nearly all actives have a fitted effect of over 50% in size; further: potency means the concentration at half of the fitted maximal effect
# In short: (§1)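 Viability was measured as metabolically active cells after 48 hours of treatment, read by CellTiter-Glo luminescence. Compounds were tested at multiple final concentrations, giving concentration-response curves.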
# [2] = qHTS of pediatric cancer cell lines to identify multiple opportunities for drug repurposing: Primary screen for control Hh wild type fibroblast cells (AID 1347106); further: nearly all actives have a fitted effect of over 55% in size; further: potency means the concentration at half of the fitted maximal effect
# In short: (§2)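 Viability after 48 h compound treatment at 37C, 500-1,000 cells/well, read as ATP luminescence with CellTiter-Glo. Primary screens used 11-point (MIPE, 0.78 nM-46 µM) or 8-point (NPC, 0.59 nM-46 µM) final concentrations; follow-up screens used 11-point dilutions.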
# [3] = qHTS of pediatric cancer cell lines to identify multiple opportunities for drug repurposing: Primary screen for Rh30 cells (AID 1347107); further: series mostly up to about 46 µM; nearly all actives have a fitted effect of over 75% in size
# In short: as §2
# [4] = qHTS of pediatric cancer cell lines to identify multiple opportunities for drug repurposing: Primary screen for Rh41 cells (AID 1347108); further: nearly all actives have a fitted effect of over 70% in size; further: potency means the concentration at half of the fitted maximal effect
# In short: as §1
# [5] = qHTS of pediatric cancer cell lines to identify multiple opportunities for drug repurposing: Confirmatory screen for NB1643 cells (AID 1347109); further: nearly all actives have a fitted effect of over 45% in size
# In short: as §2
# [6] = qHTS of pediatric cancer cell lines to identify multiple opportunities for drug repurposing: Confirmatory screen for A673 cells (AID 1347110); further: nearly all actives have a fitted effect of over 65% in size; further: potency means the concentration at half of the fitted maximal effect
# In short: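 Cells plated at 500-1,000/well were treated five hours later with multi-point dilutions up to 46 µM final. After two days, CellTiter-Glo was added and luminescence read.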
# [7] = qHTS of pediatric cancer cell lines to identify multiple opportunities for drug repurposing: Confirmatory screen for SK-N-MC cells (AID 1347111);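 further: cells exposed to compound for 48 h before the readout; nearly all actives have a fitted effect of over 70% in size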; further: potency means the concentration at half of the fitted maximal effect
# In short: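 SK-N-MC cells at 500-1,000 cells/well in growth media were pre-incubated 5 h, then exposed to compounds at 11-point dilutions for 48 h at 37 degrees C, 5% CO2. Viability was read as CellTiter-Glo luminescence.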
# [8] = qHTS of pediatric cancer cell lines to identify multiple opportunities for drug repurposing: Confirmatory screen for LAN-5 cells (AID 1347113); further: nearly all actives have a fitted effect of over 65% in size; further: potency means the concentration at half of the fitted maximal effect
# In short: as §2
# [9] = qHTS of pediatric cancer cell lines to identify multiple opportunities for drug repurposing: Confirmatory screen for DAOY cells (AID 1347114); further: nearly all actives have a fitted effect of over 65% in size; further: potency means the concentration at half of the fitted maximal effect
# In short: (§3)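 Viability measured as metabolically active cells via CellTiter-Glo luminescence following 48 hours of compound exposure, 11-point dilutions in confirmatory testing. 500-1,000 cells/well plated 5 hours before dosing; controls were DMSO and 2.3 µM bortezomib.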
# [10] = qHTS of pediatric cancer cell lines to identify multiple opportunities for drug repurposing: Confirmatory screen for NB-EBc1 cells (AID 1347115); further: nearly all actives have a fitted effect of over 45% in size; further: potency means the concentration at half of the fitted maximal effect
# In short: as §2
# [11] = qHTS of pediatric cancer cell lines to identify multiple opportunities for drug repurposing: Confirmatory screen for SJ-GBM2 cells (AID 1347116); further: nearly all actives have a fitted effect of over 60% in size; further: potency means the concentration at half of the fitted maximal effect
# In short: as §3
# [12] = qHTS of pediatric cancer cell lines to identify multiple opportunities for drug repurposing: Confirmatory screen for BT-37 cells (AID 1347117); further: nearly all actives have a fitted effect of over 55% in size; further: potency means the concentration at half of the fitted maximal effect
# In short: as §2
# [13] = qHTS of pediatric cancer cell lines to identify multiple opportunities for drug repurposing: Confirmatory screen for TC32 cells (AID 1347118); further: nearly all actives have a fitted effect of over 65% in size; further: potency means the concentration at half of the fitted maximal effect
# In short: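 qHTS, TC32, 48 h drug treatment, CellTiter-Glo luminescence as a proxy for metabolically active cells; primary top concentration 46 µM (MIPE 11-pt, NPC 8-pt); confirmatory 11-pt.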
# [14] = qHTS of pediatric cancer cell lines to identify multiple opportunities for drug repurposing: Confirmatory screen for Rh18 cells (AID 1347125); further: nearly all actives have a fitted effect of over 55% in size; further: potency means the concentration at half of the fitted maximal effect
# In short: as §2
# [15] = qHTS of pediatric cancer cell lines to identify multiple opportunities for drug repurposing: Confirmatory screen for Rh30 cells (AID 1347126); further: nearly all actives have a fitted effect of over 55% in size
# In short: as §2
# [16] = qHTS of pediatric cancer cell lines to identify multiple opportunities for drug repurposing: Confirmatory screen for Saos-2 cells (AID 1347127); further: nearly all actives have a fitted effect of over 60% in size
# In short: as §2
# [17] = qHTS of pediatric cancer cell lines to identify multiple opportunities for drug repurposing: Confirmatory screen for OHS-50 cells (AID 1347128); further: potency means the concentration at half of the fitted maximal effect
# In short: as §2
# [18] = qHTS of pediatric cancer cell lines to identify multiple opportunities for drug repurposing: Confirmatory screen for RD cells (AID 1347124); further: potency means the concentration at half of the fitted maximal effect
# In short: as §2
Compound,Potency [1],Potency [2],Potency [3],Potency [4],Potency [5],Potency [6],Potency [7],Potency [8],Potency [9],Potency [10],Potency [11],Potency [12],Potency [13],Potency [14],Potency [15],Potency [16],Potency [17],Potency [18]
OC(CCN1CCCCC1)(c1ccccc1)c1ccccc1,inactive,inactive,inactive,inactive,–,–,–,–,–,–,–,–,–,–,–,–,–,–
NC(=O)CC[C@@H]1NC(=O)[C@H](Cc2ccccc2)NC(=O)[C@H](Cc2ccc(O)cc2)NC(=O)CCSSC[C@@H](C(=O)N2CCC[C@H]2C(=O)N[C@@H](CCCN=C(N)N)C(=O)NCC(N)=O)NC(=O)[C@H](CC(N)=O)NC1=O,inactive,inactive,inactive,inactive,inactive,inactive,inactive,inactive,inactive,inactive,inactive,inactive,inactive,inactive,inactive,inactive,inactive,–
CCCCOc1cc(C(=O)NCCN(CC)CC)c2ccccc2n1,inactive,inactive,inactive,inactive,–,–,–,–,–,–,–,–,–,–,–,–,–,–
CC(=O)Oc1ccc(C(c2ccc(OC(C)=O)cc2)c2ccccn2)cc1,211 nM (active),inactive,inactive,inactive,inactive,–,–,inactive,inactive,inactive,inactive,–,6570 nM (active),inactive,inactive,inactive,–,inactive
CC(C)(C(=O)c1cccnc1)c1cccnc1,inactive,inactive,inactive,inactive,inactive,369 nM (active),2930 nM (active),–,inactive,inactive,–,–,3290 nM (active),inactive,inactive,–,inactive,inactive
CCCCC(=O)O[C@]1(C(=O)CO)CC[C@H]2[C@@H]3CCC4=CC(=O)CC[C@]4(C)[C@H]3[C@@H](O)C[C@@]21C,inactive,inactive,inactive,inactive,inactive,inactive,–,inactive,inactive,inactive,–,–,–,inactive,inactive,–,inactive,–
C[C@H]1C[C@H]2[C@@H]3CCC4=CC(=O)C=C[C@]4(C)[C@@]3(Cl)[C@@H](O)C[C@]2(C)[C@@]1(O)C(=O)CO,inactive,inactive,inactive,inactive,inactive,18500 nM (active),inactive,inactive,inactive,inactive,inactive,inactive,inactive,inactive,inactive,inactive,inactive,inactive
C[C@]12C=CC(=O)C=C1[C@@H](F)C[C@@H]1[C@@H]2[C@@H](O)C[C@@]2(C)[C@H]1CC[C@]2(O)C(=O)CO,inactive,inactive,inactive,inactive,inactive,inactive,inactive,inactive,inactive,inactive,–,inactive,inactive,inactive,inactive,–,inactive,inactive
C[C@@H]1C[C@H]2[C@@H]3CCC4=CC(=O)C=C[C@]4(C)[C@@]3(F)[C@@H](O)C[C@]2(C)[C@H]1C(=O)CO,inactive,inactive,inactive,inactive,inactive,inactive,–,inactive,inactive,inactive,inactive,inactive,inactive,inactive,inactive,inactive,inactive,inactive
C[C@]12CCC(=O)C=C1CC[C@H]1[C@@H]3CC[C@](O)(C(=O)CO)[C@@]3(C)C[C@H](O)[C@@]12F,inactive,inactive,inactive,inactive,inactive,inactive,–,inactive,inactive,inactive,inactive,inactive,–,inactive,–,inactive,inactive,inactive
COc1ccc(C2C(=O)c3ccccc3C2=O)cc1,inactive,inactive,inactive,inactive,–,–,–,–,–,–,–,–,–,–,–,–,–,–
COc1cccc2c1C(=O)c1c(O)c3c(c(O)c1C2=O)C[C@@](O)(C(=O)CO)C[C@@H]3O[C@H]1C[C@H](N)[C@H](O)[C@H](C)O1,5310 nM (active),1680 nM (active),inactive,1680 nM (active),–,928 nM (active),293 nM (active),1040 nM (active),9270 nM (active),3290 nM (active),2610 nM (active),657 nM (active),465 nM (active),5220 nM (active),–,–,14700 nM (active),5220 nM (active)
O=C(CCCN1CCC(O)(c2ccc(Br)cc2)CC1)c1ccc(F)cc1,inactive,inactive,inactive,inactive,inactive,–,2610 nM (active),–,–,inactive,inactive,–,2610 nM (active),inactive,–,inactive,–,–
CCOc1ccc2nc3cc(N)ccc3c(N)c2c1,inactive,inactive,inactive,18800 nM (active),–,18500 nM (active),–,–,–,–,–,–,2610 nM (active),inactive,–,–,inactive,–
